# Measured values as given in article PMC7862700, “An all-to-all approach to the identification of sequence-specific readers for epigenetic DNA modifications on cytosine”.
# Key:
# Experiment in all cases: DAPPL (digital affinity profiling via proximity ligation, sequencing); 10 mM Tris-HCl pH 7.5, 50 mM NaCl, 1 mM DTT, 4% glycerol, room temperature, 30 min; GST-TFs on glutathione beads, 16-mer random dsDNA library, 0.1% formaldehyde crosslink after washing; high values mean tight binding
# Conditions in all cases: protein: recombinant; tags: N-terminal GST; dsDNA, one strand shown
# [1] = molecular target: T1, FLI1 (Homo sapiens, UniProt Q01543 1-452)
# T1 sequence: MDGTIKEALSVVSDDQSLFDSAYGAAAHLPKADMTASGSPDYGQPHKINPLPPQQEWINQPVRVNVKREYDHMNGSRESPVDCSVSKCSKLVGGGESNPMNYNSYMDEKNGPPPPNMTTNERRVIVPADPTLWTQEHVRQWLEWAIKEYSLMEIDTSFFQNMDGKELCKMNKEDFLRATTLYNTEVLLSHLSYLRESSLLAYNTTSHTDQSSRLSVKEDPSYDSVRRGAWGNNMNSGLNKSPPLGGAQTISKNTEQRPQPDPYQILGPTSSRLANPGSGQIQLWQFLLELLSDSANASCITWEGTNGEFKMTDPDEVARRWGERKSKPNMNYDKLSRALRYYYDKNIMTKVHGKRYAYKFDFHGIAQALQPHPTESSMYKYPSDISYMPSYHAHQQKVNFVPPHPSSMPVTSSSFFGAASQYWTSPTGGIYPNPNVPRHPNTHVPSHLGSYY
# Summary of the method: (§1)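 After expression in yeast as GST fusions, human transcription factors were bound to glutathione beads, DNA-barcoded and mixed with a tag-only sample. The pools were incubated with 200 nmole of a 16-mer random double-stranded DNA library in Tris/NaCl/DTT/glycerol buffer (30 min, room temperature), washed and crosslinked with 0.1% formaldehyde. Proximity ligation with BsaI/T4 ligase ran for 1 h at 37 °C, before PCR amplification and sequencing on an Illumina NextSeq500. Binding signal is a hexamer's read frequency for a factor divided by its frequency for the tag-only sample.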
# [2] = molecular target: T2, ELK1 (Homo sapiens, UniProt P19419 1-428)
# T2 sequence: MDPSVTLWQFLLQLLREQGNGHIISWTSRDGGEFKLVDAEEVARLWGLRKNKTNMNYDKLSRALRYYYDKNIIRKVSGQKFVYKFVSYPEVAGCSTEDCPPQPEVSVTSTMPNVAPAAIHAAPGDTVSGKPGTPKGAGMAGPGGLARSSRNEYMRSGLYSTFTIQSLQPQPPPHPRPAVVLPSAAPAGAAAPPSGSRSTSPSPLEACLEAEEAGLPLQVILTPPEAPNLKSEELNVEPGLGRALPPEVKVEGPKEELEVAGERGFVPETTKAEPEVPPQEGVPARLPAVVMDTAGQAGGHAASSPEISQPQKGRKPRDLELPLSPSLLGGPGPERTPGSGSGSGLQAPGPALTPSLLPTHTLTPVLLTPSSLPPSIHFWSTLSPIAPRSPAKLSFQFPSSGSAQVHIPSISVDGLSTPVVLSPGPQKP
# Summary of the method: as §1
# [3] = molecular target: T3, GABPA (Homo sapiens, UniProt Q06546 1-454)
# T3 sequence: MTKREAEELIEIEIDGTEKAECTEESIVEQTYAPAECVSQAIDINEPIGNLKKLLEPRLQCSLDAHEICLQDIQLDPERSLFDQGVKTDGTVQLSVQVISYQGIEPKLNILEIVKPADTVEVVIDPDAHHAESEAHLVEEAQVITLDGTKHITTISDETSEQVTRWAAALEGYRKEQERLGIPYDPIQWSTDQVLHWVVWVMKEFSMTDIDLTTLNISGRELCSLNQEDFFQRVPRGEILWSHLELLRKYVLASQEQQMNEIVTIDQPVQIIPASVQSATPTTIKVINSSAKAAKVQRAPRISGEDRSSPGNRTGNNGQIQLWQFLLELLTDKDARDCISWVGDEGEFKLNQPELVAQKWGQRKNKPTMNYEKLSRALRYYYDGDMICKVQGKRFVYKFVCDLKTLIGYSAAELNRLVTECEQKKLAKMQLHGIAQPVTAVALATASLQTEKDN
# Summary of the method: as §1
# [4] = molecular target: T4, ERG (Homo sapiens, UniProt P11308 1-479)
# T4 sequence: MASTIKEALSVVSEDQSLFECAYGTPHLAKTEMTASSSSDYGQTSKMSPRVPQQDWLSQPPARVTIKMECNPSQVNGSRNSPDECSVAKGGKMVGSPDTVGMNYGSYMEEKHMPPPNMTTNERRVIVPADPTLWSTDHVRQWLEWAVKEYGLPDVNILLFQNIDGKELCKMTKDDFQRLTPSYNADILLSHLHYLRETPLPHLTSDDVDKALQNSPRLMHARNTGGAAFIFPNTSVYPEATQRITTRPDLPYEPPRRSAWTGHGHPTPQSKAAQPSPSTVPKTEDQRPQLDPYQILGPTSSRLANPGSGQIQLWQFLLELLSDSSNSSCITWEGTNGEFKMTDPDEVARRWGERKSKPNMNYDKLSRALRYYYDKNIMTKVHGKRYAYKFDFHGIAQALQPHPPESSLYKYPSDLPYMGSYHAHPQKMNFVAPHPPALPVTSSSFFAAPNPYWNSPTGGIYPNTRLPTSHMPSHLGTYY
# Summary of the method: as §1
# [5] = molecular target: ELF1 (Homo sapiens, UniProt P32519 1-619)
# ELF1, sequence (P32519 whole entry): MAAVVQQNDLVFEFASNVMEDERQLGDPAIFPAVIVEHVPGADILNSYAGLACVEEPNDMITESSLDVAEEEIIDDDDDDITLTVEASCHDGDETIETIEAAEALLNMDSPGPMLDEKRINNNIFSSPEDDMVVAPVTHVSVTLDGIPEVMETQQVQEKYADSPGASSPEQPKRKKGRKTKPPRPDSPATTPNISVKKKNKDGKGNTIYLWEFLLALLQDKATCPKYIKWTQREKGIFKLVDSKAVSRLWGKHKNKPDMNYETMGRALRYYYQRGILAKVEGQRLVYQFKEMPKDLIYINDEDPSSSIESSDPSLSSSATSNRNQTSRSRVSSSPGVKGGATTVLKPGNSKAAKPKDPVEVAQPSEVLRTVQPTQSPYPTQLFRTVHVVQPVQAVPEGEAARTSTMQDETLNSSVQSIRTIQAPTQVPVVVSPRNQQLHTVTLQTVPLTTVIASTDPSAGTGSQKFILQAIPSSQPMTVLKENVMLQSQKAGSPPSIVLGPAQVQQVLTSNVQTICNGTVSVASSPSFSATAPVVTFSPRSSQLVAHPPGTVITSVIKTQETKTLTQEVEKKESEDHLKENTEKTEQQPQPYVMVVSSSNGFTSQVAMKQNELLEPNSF
# Summary of the method: as §1
# [6] = molecular target: T5, EHF (Homo sapiens, UniProt Q9NZC4 1-300)
# T5 sequence: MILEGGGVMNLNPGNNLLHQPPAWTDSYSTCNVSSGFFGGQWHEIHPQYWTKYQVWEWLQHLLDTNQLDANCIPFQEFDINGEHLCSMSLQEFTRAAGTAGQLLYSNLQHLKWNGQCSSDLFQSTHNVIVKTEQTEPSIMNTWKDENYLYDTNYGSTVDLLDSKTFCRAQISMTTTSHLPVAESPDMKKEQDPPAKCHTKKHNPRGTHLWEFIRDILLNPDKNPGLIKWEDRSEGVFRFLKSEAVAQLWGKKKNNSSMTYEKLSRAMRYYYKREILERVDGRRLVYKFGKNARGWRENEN
# Summary of the method: as §1
# [7] = molecular target: SPI1 (Homo sapiens, UniProt P17947 1-270)
# Summary of the method: as §1
# [8] = molecular target: SPIB (Homo sapiens, UniProt Q01892 1-262)
# SPIB, sequence (Q01892 whole entry): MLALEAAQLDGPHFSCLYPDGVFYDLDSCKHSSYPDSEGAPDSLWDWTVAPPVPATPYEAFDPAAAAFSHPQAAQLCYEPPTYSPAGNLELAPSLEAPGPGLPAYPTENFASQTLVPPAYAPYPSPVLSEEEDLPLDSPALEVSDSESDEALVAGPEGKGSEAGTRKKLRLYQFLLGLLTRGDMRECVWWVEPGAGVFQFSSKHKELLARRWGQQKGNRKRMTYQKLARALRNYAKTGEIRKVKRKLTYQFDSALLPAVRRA
# Summary of the method: as §1
# [9] = molecular target: T6, ELK3 (Homo sapiens, UniProt P41970 1-407)
# T6 sequence: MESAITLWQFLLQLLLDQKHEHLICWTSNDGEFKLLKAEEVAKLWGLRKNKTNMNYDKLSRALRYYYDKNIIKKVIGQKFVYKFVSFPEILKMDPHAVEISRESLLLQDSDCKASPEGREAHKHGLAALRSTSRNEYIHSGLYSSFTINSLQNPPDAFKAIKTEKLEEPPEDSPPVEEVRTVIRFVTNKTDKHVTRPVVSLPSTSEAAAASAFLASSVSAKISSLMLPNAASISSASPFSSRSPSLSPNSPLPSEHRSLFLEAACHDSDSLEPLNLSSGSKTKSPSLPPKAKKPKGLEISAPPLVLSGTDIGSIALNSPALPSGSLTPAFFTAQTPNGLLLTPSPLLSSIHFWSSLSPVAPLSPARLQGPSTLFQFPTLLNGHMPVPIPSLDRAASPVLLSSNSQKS
# Summary of the method: as §1
# [10] = molecular target: T7, FEV (Homo sapiens, UniProt Q99581 1-238)
# T7 sequence: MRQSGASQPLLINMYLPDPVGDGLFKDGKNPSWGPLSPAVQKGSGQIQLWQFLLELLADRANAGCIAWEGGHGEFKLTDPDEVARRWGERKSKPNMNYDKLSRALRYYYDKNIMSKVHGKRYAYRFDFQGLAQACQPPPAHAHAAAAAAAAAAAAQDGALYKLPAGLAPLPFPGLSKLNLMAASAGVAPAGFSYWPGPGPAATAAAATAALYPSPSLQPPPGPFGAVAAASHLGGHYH
# Summary of the method: as §1
# [11] = molecular target: ETV5 (Homo sapiens, UniProt P41161 1-510)
# ETV5, sequence (P41161 whole entry): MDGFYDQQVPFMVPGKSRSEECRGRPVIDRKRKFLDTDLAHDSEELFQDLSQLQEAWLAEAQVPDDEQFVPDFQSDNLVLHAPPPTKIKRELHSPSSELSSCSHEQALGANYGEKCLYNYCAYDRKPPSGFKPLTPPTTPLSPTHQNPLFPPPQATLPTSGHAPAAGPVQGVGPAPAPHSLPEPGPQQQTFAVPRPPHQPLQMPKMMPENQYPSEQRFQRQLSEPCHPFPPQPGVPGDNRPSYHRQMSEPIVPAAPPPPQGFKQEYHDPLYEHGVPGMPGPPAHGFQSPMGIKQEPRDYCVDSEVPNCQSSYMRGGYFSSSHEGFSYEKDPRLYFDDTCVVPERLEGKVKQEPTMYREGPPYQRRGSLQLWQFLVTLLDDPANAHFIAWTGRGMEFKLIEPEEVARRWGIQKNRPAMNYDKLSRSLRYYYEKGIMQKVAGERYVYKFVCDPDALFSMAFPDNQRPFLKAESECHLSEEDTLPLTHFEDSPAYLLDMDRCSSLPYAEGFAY
# Summary of the method: as §1
# [12] = molecular target: T8, SPIC (Homo sapiens, UniProt Q8N5J4 1-248)
# T8 sequence: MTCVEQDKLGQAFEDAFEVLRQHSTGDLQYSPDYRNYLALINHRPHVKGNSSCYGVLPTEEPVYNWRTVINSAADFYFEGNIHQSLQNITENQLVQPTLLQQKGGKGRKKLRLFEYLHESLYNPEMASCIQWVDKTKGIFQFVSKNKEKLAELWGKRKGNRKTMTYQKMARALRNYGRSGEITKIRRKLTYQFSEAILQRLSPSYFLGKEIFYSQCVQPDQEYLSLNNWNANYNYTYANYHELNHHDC
# Summary of the method: as §1
# [13] = molecular target: ELF4 (Homo sapiens, UniProt Q99607 1-663)
# ELF4, sequence (Q99607 whole entry): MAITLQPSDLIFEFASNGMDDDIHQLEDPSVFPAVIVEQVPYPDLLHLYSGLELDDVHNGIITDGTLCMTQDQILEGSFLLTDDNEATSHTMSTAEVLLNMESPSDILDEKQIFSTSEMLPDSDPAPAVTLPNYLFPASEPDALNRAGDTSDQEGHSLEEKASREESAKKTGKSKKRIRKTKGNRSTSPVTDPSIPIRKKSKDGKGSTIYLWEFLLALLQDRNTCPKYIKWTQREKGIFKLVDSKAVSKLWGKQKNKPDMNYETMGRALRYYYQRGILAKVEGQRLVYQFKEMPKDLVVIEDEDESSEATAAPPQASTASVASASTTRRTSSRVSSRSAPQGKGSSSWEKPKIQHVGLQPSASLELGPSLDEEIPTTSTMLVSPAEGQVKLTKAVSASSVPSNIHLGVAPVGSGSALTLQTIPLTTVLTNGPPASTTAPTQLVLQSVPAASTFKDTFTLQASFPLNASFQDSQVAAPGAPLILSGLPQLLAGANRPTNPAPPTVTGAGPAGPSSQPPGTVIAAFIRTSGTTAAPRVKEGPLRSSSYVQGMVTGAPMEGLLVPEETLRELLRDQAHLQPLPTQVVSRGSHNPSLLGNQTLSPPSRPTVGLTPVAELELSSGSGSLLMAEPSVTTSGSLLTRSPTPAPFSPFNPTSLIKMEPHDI
# Summary of the method: as §1
# [14] = molecular target: T9, ELK4 (Homo sapiens, UniProt P28324-2 1-405)
# T9 sequence: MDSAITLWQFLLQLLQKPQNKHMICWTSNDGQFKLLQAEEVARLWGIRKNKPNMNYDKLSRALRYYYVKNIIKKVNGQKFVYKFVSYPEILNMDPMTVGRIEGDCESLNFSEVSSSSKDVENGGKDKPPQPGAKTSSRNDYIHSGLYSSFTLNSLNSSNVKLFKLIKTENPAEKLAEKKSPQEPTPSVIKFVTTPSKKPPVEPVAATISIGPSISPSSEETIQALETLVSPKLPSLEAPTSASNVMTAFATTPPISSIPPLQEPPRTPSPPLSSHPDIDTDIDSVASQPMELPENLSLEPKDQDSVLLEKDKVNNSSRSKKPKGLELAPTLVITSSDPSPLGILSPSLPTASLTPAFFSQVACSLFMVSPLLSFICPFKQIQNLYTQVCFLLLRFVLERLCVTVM
# Summary of the method: as §1
# [15] = molecular target: T10, ETV2 (Homo sapiens, UniProt O00321 1-342)
# T10 sequence: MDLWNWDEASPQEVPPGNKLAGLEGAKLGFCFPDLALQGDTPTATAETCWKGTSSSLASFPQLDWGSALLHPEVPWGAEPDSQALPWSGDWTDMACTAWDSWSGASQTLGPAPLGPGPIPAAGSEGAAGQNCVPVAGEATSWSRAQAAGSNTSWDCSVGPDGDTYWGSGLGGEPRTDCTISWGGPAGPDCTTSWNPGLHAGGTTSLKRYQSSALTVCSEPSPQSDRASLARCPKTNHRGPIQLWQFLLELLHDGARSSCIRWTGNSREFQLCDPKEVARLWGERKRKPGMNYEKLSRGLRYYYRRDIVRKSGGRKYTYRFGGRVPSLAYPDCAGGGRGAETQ
# Summary of the method: as §1
# [16] = molecular target: T11, ELF3 (Homo sapiens, UniProt P78545 1-371)
# T11 sequence: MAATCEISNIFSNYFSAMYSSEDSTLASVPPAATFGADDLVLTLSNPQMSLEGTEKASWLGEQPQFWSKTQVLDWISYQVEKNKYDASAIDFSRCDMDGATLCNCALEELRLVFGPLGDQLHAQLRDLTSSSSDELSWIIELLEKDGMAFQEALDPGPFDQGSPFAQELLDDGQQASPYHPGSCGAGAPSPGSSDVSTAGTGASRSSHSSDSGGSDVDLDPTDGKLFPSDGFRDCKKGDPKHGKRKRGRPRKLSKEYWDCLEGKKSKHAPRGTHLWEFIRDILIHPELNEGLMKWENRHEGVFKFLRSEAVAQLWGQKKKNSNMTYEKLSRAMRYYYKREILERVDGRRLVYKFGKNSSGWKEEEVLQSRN
# Summary of the method: as §1
# [17] = molecular target: ETV1 (Homo sapiens, UniProt P50549 1-477)
# ETV1, sequence (P50549 whole entry): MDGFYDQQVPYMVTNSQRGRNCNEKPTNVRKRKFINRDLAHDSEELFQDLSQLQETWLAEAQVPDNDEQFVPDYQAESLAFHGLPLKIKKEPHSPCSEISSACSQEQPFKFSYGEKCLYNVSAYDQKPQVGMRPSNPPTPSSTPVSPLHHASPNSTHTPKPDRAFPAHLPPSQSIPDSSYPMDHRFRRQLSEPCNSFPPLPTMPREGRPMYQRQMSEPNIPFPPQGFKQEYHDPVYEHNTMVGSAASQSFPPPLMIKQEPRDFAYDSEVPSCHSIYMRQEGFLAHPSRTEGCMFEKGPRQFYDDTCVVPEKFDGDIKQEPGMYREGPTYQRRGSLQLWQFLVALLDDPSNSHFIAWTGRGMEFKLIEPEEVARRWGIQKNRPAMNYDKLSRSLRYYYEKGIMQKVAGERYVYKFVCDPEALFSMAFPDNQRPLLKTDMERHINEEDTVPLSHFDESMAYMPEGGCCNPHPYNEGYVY
# Summary of the method: as §1
sequence,measurement,setting,value
TGCGAC,binding signal,[1],"1.2 fold enrichment (6-mer frequency, TF over GST control)"
same,binding signal,[2],"1.25 fold enrichment (6-mer frequency, TF over GST control)"
same,binding signal,[3],"1.21 fold enrichment (6-mer frequency, TF over GST control)"
same,binding signal,[4],"1.26 fold enrichment (6-mer frequency, TF over GST control)"
same,binding signal,[5],"1.22 fold enrichment (6-mer frequency, TF over GST control)"
same,binding signal,[6],"1.13 fold enrichment (6-mer frequency, TF over GST control)"
same,binding signal,[7],"1.24 fold enrichment (6-mer frequency, TF over GST control)"
same,binding signal,[8],"1.27 fold enrichment (6-mer frequency, TF over GST control)"
same,binding signal,[9],"1.16 fold enrichment (6-mer frequency, TF over GST control)"
same,binding signal,[10],"1.24 fold enrichment (6-mer frequency, TF over GST control)"
same,binding signal,[11],"1.24 fold enrichment (6-mer frequency, TF over GST control)"
same,binding signal,[12],"1.3 fold enrichment (6-mer frequency, TF over GST control)"
same,binding signal,[13],"1.27 fold enrichment (6-mer frequency, TF over GST control)"
same,binding signal,[14],"1.25 fold enrichment (6-mer frequency, TF over GST control)"
same,binding signal,[15],"1.33 fold enrichment (6-mer frequency, TF over GST control)"
same,binding signal,[16],"1.32 fold enrichment (6-mer frequency, TF over GST control)"
same,binding signal,[17],"1.18 fold enrichment (6-mer frequency, TF over GST control)"
